Test [1] can be described thus: ATG_TAL_CIS: Attagene CIS-FACTORIAL HepG2 Assay for human TAL Basal Promoter (AID 2282966; active = hit-call score of the fitted dose curve at least 0.9, where 1 is the maximum; inactive = score below 0.9;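 also: background control endpoint measuring basal TAL promoter reporter mRNA not a specific factor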). The conditions noted are these: HepG2 Attagene cis-factorial TAL promoter reporter; actives raise or lower the signal. An outline of the steps:
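Steps: transfect HepG2 with multiple reporter transcription units; dose 24 h; isolate RNA, reverse-transcribe, PCR-amplify, label with 6-FAM, digest with HpaI; resolve by capillary electrophoresis. Bidirectional fitting against DMSO baseline.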

Test [2] is described as follows: ATG_TGFb_CIS: Attagene CIS-FACTORIAL HepG2 Assay for human Transforming Growth Factor (TGF) (AID 2282967; active = hit-call score of the fitted dose curve at least 0.9, where 1 is the maximum; inactive = score below 0.9). The conditions noted are these: HepG2 Attagene CIS TGFb reporter, mRNA transcription; actives raise or lower the signal. The essentials:
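After a 24-hour incubation with compound, transfected HepG2 cells were lysed for RNA; reporter cDNA was amplified, fluorescently end-labeled and separated by CE. DMSO served as baseline for bidirectional fits.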

Test [3] can be described thus: ATG_VDRE_CIS: Attagene CIS-FACTORIAL HepG2 Assay for human Vitamin D Receptor Element (VDRE) (AID 2282968; active = hit-call score of the fitted dose curve at least 0.9, where 1 is the maximum; inactive = score below 0.9). The settings on record: HepG2 VDRE cis-reporter transcription, actives raise or lower the signal. An outline of the steps:
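Reporter mRNA induction, quantified by capillary electrophoresis of fluorescently labelled RT-PCR products, was read 24 h after dosing HepG2 cells carrying transiently transfected cis-regulated reporter units; gain or loss relative to DMSO.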

Test [4] deals with Estrogen receptor (Homo sapiens) (UniProt P03372). Briefly: ATG_ERa_TRANS: Attagene TRANS-FACTORIAL HepG2 Assay for human Estrogen Receptor alpha (ERa) (AID 2282970). The settings on record: HepG2 Attagene TRANS ERa GAL4 reporter, mRNA. The essentials:
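Multiplexed cell-based reporter format in HepG2: chimeric ERa-Gal4 protein drives GAL4-UAS reporter transcription. Fluorescent reporter mRNA quantified by capillary electrophoresis 24 hours after dosing; endpoint fitted as signal gain against DMSO.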

The target of test [5] is X-box-binding protein 1 (Homo sapiens) (UniProt P17861). Briefly: ATG_Xbp1_CIS: Attagene CIS-FACTORIAL HepG2 Assay for human X-box Binding Protein 1 (XBP1) (AID 2282972; active = hit-call score of the fitted dose curve at least 0.9, where 1 is the maximum; inactive = score below 0.9). The conditions noted are these: HepG2 XBP1 cis-element reporter, Attagene multiplex; actives raise or lower the signal. The essentials:
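Fluorescence-labelled cDNA fragments from reporter transcripts, separated by capillary electrophoresis, give the signal. Source: HepG2 cells transfected with promoter-driven reporter units, harvested 24 h post-dose. DMSO served as reference for bidirectional curve fitting.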

A short description of test [6]: ATG_M_19_TRANS: Attagene TRANS-FACTORIAL HepG2 Assay for M19 Transcription Factor (Internal Marker) (AID 2282974). The settings on record: HepG2 Attagene TRANS-FACTORIAL M19 internal marker reporter. The essentials: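 HepG2 transiently transfected with GAL4-UAS multiplex reporter constructs, exposed 24 h; reporter RNA quantified by RT-PCR, 6-FAM labeling, HpaI digestion and capillary electrophoresis; internal background marker fitted upward versus DMSO.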

A short description of test [7]: ATG_GAL4_TRANS: Attagene TRANS-FACTORIAL HepG2 Assay for GAL4 (Internal Marker) (AID 2282976). The conditions noted are these: HepG2 Attagene TRANS GAL4 internal marker reporter. An outline of the steps: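 Liver HepG2 line bearing multiplexed GAL4-UAS reporter constructs; 24 h chemical treatment. Transcripts were quantified as fluorescent fragments on capillary electrophoresis after RT-PCR and HpaI cut, with activity fitted upward from DMSO.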

Test [8] has as its target Estrogen-related receptor gamma (Homo sapiens) (UniProt P62508). Briefly: ATG_ERRg_TRANS: Attagene TRANS-FACTORIAL HepG2 Assay for human Estrogen-Related Receptor gamma (ERRg) (AID 2282977).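 Also: hits increase reporter signal over DMSO so potencies reflect activators.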 The settings on record: HepG2 Attagene TRANS reporter, ERRg transactivation. An outline of the steps: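 HepG2 cells transiently transfected with multiplexed GAL4-UAS reporter units driven by chimeric NR-Gal4 proteins; 24 h exposure. Reporter mRNA quantified by RT-PCR, fluorescent labelling, HpaI digestion and capillary electrophoresis; gain of signal vs DMSO.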

For test [9], the target named is Oxysterols receptor LXR-beta (Homo sapiens) (UniProt P55055). In words: ATG_LXRb_TRANS: Attagene TRANS-FACTORIAL HepG2 Assay for human Liver X Receptor beta (LXRb) (AID 2282981). The settings on record: HepG2 Attagene TRANS GAL4-LXRb reporter, mRNA. The essentials:
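Transient transfection HepG2 (multiplexed RTUs, GAL4-UAS); NR-Gal4 chimera; 24 h exposure; RNA → RT-PCR → 6-FAM primer extension → HpaI → CE; increase vs DMSO.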

The target of test [10] is Hepatocyte nuclear factor 4-alpha (Homo sapiens) (UniProt P41235). Briefly: ATG_HNF4a_TRANS: Attagene TRANS-FACTORIAL HepG2 Assay for human Hepatocyte Nuclear Factor 4 alpha (HNF4a) (AID 2282982). The conditions noted are these: HepG2 HNF4a transactivation reporter, mRNA readout. The essentials: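 Readout is fluorescent reporter-transcript fragments resolved by capillary electrophoresis after RT-PCR from HepG2 cells dosed for 24 h. Cells carried transfected GAL4-UAS reporter constructs measuring exogenous NR-GAL4 chimera activity; DMSO served as baseline.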
Sequence of Hepatocyte nuclear factor 4-alpha (Homo sapiens) (P41235 whole entry, looked up, the tested form may be a part): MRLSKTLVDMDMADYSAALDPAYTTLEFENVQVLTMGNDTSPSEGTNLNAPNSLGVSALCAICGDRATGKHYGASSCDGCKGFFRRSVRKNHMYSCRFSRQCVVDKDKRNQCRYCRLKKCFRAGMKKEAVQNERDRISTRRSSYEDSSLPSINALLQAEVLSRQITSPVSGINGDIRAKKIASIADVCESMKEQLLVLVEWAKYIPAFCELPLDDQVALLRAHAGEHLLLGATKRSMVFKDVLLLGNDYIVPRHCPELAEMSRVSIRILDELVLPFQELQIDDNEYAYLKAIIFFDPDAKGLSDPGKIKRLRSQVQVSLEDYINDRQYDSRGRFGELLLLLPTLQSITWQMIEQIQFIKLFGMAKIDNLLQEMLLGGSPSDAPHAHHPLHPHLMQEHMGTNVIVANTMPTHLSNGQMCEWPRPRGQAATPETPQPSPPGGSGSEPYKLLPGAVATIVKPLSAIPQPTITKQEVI

Test [11] in a line: ATG_M_32_TRANS: Attagene TRANS-FACTORIAL HepG2 Assay for M32 Transcription Factor (Internal Marker) (AID 2282984).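 Also: transcript level of a background control reporter unit measured by RT-PCR and capillary electrophoresis.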 The conditions noted are these: HepG2 Attagene TRANS M32 internal marker reporter. The essentials: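 Measures reporter mRNA induction in human HepG2 liver cells after 24 h chemical treatment. Transcripts from transiently transfected GAL4-UAS reporter units are amplified, fluorescently labelled and sized by capillary electrophoresis; gain of signal relative to DMSO.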

The target in test [12] is Transcriptional activator Myb (Homo sapiens) (UniProt P10242). In words: ATG_Myb_CIS: Attagene CIS-FACTORIAL HepG2 Assay for human Myeloblastosis (Myb) Proto-Oncogene Transcription Factor (AID 2282986; active = hit-call score of the fitted dose curve at least 0.9, where 1 is the maximum; inactive = score below 0.9). The conditions noted are these: HepG2 Attagene CIS-FACTORIAL Myb reporter transcription; actives raise or lower the signal. An outline of the steps: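 Transiently transfected HepG2 cells carrying a multiplexed cis-promoter reporter set report endogenous Myb activity after 24 h compound exposure. Reporter mRNA is read by RT-PCR with capillary electrophoresis of fluorescent products, fitted bidirectionally against DMSO.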
Sequence of Transcriptional activator Myb (Homo sapiens) (P10242 whole entry, looked up): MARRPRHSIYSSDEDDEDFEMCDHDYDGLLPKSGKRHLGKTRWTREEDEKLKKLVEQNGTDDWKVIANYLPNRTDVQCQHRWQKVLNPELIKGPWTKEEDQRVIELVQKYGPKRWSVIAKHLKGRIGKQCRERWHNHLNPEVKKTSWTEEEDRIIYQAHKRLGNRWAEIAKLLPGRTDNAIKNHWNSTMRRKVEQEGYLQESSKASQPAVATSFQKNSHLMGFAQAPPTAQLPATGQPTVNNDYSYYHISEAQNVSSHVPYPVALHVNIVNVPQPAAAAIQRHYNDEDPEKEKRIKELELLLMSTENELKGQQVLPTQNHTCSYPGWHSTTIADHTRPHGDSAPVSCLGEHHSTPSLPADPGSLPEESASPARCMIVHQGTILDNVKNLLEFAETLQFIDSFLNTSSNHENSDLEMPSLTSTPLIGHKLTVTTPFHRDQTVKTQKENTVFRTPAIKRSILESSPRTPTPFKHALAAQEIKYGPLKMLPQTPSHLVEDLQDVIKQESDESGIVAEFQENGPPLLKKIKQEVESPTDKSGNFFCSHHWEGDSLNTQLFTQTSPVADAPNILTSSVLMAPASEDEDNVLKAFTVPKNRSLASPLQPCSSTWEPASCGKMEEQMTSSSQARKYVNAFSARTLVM

Test [13] addresses Nuclear respiratory factor 1 (Homo sapiens) (UniProt Q16656). Briefly: ATG_NRF1_CIS: Attagene CIS-FACTORIAL HepG2 Assay for human Nuclear Respiratory Factor 1 (NRF1) Orphan Gene (AID 2282987; active = hit-call score of the fitted dose curve at least 0.9, where 1 is the maximum; inactive = score below 0.9). The conditions noted are these: HepG2 NRF1 cis-element reporter, Attagene multiplex; actives raise or lower the signal. An outline of the steps:
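HepG2 cells transiently transfected with multiple cis-regulated reporter units, exposed 24 h. Reporter mRNAs measured by RT-PCR, fluorescent labelling, HpaI digestion and capillary electrophoresis; bidirectional fitting against DMSO.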

Test [14] has as its target Glucocorticoid receptor (Homo sapiens) (UniProt P04150). In words: ATG_GR_TRANS: Attagene TRANS-FACTORIAL HepG2 Assay for human Glucocorticoid Receptor (GR) (AID 2282978).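 Also: activators score as hits since higher reporter transcript over DMSO is fitted.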 The conditions noted are these: HepG2 Attagene TRANS GR reporter, mRNA transcription. The essentials:
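HepG2 cells transiently transfected with GAL4-UAS reporter units and exogenous GR-Gal4 chimera, dosed 24 h. Reporter mRNA by RT-PCR, FAM labeling, HpaI digest and capillary electrophoresis; gain-of-signal fit versus DMSO.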

The target in test [15] is Oxysterols receptor LXR-alpha (Homo sapiens) (UniProt Q13133). Briefly: ATG_LXRa_TRANS: Attagene TRANS-FACTORIAL HepG2 Assay for human Liver X Receptor alpha (LXRa) (AID 2282980). The settings on record: HepG2 Attagene TRANS reporter, LXRa transactivation. The essentials:
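In this multiplexed TRANS system, compounds act on HepG2 cells carrying GAL4-UAS reporter units and a receptor-GAL4 fusion for 24 h. Induced reporter RNA is amplified, fluorescently labelled and sized by capillary electrophoresis, with DMSO as baseline.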

The target in test [16] is Nuclear receptor subfamily 4 group A member 2 (Homo sapiens) (UniProt P43354). In words: ATG_NURR1_TRANS: Attagene TRANS-FACTORIAL HepG2 Assay for human Nuclear Receptor Related Protein 1 (NURR1) (AID 2282985). The settings on record: HepG2 Attagene TRANS reporter, mRNA readout. The essentials:
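Transient transfection of HepG2, human liver cells, with multiple GAL4-UAS reporter transcription units. Cells dosed 24 h, RNA isolated, reverse-transcribed, PCR-amplified, FAM-labelled, HpaI-digested, sized by capillary electrophoresis. DMSO served as negative control.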

The nature of test [17]: ATG_M_06_TRANS: Attagene TRANS-FACTORIAL HepG2 Assay for M06 Transcription Factor (Internal Marker) (AID 2282983).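 Also: reporter transcript level by RT-PCR then capillary electrophoresis fluorescence.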 The conditions noted are these: HepG2 Attagene TRANS M06 internal marker reporter. The essentials:
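Internal-marker background readout from a multiplexed TRANS reporter system in HepG2; 24 h dosing; mRNA induction quantified by RT-PCR plus capillary electrophoresis fluorescence; DMSO as negative control and baseline.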

Results filed as inconclusive are left out. Active and inactive are the calls of the source. The calls were made as follows, unless noted: active = hit-call score of the fitted dose curve at least 0.9, where 1 is the maximum; inconclusive = response in the unintended direction; inactive = score below 0.9.

A word on the AC50: it is the concentration giving half of the maximal activity seen.

Sequence of X-box-binding protein 1 (Homo sapiens) (P17861 whole entry, looked up, the tested form may be a part): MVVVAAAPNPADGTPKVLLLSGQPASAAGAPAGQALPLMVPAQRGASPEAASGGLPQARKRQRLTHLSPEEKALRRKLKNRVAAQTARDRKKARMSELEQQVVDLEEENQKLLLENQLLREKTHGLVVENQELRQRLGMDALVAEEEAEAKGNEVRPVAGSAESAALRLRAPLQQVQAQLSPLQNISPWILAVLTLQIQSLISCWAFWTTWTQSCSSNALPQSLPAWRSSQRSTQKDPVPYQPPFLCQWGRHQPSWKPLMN
Sequence of Oxysterols receptor LXR-alpha (Homo sapiens) (Q13133 whole entry, looked up, the tested form may be a part): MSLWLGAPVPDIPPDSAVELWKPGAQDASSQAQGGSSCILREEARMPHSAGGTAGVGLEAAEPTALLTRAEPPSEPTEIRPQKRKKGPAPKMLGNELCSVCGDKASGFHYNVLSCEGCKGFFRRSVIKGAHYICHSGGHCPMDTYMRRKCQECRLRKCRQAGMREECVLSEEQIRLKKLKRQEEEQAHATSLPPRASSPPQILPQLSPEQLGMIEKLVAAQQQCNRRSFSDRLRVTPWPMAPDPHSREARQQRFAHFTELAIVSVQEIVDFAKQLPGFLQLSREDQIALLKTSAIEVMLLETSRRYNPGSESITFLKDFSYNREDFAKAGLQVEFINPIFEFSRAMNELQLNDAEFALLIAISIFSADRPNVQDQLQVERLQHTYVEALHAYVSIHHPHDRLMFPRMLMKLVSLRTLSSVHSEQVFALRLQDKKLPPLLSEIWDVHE
Sequence of Glucocorticoid receptor (Homo sapiens) (P04150 whole entry, looked up, the tested form may be a part): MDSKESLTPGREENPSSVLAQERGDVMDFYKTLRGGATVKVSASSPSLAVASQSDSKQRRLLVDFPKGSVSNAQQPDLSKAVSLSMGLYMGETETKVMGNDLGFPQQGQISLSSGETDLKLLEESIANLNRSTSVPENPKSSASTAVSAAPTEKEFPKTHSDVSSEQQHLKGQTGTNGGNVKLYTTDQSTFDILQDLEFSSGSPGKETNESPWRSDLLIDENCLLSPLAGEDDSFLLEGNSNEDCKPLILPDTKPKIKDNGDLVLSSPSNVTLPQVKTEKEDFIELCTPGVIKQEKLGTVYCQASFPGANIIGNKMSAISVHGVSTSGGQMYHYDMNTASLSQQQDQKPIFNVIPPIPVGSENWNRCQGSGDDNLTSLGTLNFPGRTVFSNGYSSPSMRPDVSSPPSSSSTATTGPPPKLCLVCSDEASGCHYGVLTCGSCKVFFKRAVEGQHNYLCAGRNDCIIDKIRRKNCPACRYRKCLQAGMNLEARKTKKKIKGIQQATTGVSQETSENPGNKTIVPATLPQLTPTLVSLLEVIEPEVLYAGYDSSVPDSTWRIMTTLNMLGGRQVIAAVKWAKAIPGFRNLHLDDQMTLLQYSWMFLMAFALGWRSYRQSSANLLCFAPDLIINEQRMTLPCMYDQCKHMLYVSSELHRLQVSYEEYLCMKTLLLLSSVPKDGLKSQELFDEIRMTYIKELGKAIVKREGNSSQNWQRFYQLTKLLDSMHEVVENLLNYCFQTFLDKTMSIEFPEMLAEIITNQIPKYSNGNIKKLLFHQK
Sequence of Oxysterols receptor LXR-beta (Homo sapiens) (P55055 whole entry, looked up, the tested form may be a part): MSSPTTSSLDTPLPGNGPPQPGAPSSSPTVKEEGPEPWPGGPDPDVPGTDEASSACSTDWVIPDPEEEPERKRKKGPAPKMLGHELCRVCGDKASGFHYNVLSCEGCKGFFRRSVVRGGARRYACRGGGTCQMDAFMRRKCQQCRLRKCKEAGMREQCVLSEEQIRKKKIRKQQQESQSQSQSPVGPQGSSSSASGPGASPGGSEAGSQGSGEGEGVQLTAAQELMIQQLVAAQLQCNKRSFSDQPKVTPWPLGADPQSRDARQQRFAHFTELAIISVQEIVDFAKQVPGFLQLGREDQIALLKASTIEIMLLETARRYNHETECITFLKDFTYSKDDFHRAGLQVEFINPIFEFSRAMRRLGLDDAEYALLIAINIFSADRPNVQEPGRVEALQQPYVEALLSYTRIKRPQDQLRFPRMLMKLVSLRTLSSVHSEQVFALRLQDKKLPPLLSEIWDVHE
Sequence of Estrogen receptor (Homo sapiens) (P03372 whole entry, looked up, the tested form may be a part): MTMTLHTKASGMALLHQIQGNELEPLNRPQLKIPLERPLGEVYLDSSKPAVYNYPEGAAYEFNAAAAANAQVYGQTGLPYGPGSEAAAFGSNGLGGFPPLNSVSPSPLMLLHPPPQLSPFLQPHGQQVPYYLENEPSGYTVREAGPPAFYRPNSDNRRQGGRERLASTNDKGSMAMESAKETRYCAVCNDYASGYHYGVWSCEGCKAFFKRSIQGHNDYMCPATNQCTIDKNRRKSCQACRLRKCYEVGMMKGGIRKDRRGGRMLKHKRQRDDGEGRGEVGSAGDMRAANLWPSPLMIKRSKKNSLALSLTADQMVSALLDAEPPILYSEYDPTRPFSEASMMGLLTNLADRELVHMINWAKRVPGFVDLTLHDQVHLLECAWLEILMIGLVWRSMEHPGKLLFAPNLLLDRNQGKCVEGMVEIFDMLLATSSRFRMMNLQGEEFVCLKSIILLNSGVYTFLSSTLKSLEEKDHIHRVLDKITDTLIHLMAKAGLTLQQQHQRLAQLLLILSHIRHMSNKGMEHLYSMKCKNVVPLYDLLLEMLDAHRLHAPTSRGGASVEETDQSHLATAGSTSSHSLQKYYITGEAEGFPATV
Sequence of Nuclear respiratory factor 1 (Homo sapiens) (Q16656 whole entry, looked up): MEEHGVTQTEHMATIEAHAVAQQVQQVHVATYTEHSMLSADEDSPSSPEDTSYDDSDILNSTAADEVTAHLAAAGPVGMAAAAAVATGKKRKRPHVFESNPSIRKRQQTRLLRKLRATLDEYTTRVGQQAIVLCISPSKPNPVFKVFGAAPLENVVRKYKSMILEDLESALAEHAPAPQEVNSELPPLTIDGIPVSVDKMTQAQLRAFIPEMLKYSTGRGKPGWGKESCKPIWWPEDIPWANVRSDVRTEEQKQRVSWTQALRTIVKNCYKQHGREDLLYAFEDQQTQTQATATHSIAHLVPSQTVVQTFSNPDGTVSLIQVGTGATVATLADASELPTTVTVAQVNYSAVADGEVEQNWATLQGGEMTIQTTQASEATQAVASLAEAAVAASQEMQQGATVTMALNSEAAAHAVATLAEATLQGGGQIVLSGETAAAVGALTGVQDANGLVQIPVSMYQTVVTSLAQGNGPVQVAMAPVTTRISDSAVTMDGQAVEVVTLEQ
Sequence of Nuclear receptor subfamily 4 group A member 2 (Homo sapiens) (P43354 whole entry, looked up, the tested form may be a part): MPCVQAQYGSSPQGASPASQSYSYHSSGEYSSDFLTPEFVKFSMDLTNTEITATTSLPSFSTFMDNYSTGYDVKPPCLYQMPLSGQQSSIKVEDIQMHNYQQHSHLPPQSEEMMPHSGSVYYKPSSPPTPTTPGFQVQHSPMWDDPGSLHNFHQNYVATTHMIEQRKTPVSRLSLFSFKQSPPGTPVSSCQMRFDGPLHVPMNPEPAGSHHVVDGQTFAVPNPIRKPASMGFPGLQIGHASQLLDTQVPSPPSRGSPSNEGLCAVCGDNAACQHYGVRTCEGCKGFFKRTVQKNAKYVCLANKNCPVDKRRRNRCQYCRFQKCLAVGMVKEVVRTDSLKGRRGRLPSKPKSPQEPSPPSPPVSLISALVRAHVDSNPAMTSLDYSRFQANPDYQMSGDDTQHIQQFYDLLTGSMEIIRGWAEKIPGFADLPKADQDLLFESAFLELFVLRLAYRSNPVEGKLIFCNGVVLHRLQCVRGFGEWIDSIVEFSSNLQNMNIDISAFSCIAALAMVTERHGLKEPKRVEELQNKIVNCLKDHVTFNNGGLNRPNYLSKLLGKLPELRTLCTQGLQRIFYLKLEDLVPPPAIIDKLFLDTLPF

As for `Clc1cccc(Cl)n1`, the result in test [1], in test [2], in [3], in test [4], in test [5] and in [6] was inactive. Further, the molecule was classed as inactive in [7], in [8], in test [9], in test [10], in test [11] and in test [12]. Further, in test [13], the outcome was inactive.

Take `CC1COc2ccccc2N1C(=O)C(Cl)Cl` (stereo unspecified): the call in test [1], in [2], in [4], in test [5], in [6] and in test [14] was inactive. The outcome in [15], in test [11] and in [13] was inactive. Besides, the AC50 in test [3] is 17.7 µM (active).

As for `C=C(C)C(=O)O[C@H]1C[C@@H]2CC[C@@]1(C)C2(C)C`, the outcome in test [1], in test [3], in test [5], in test [6], in [9] and in test [11] was inactive. The call in test [16] and in [12] was inactive. Further, the half-maximal activity concentration (AC50) in test [2] is 143 µM (active); in test [4], 38 µM (active); in test [15], 27.5 µM (active).

For the molecule `O=C(O)c1cccc(C(F)(F)F)c1`, the result in [1], in [2], in test [3], in test [4], in test [5] and in test [7] was inactive. The molecule was called inactive in test [14], in [15], in test [9], in [10], in test [17] and in test [11]. Further, the molecule was classed as inactive in [12] and in test [13].

As to `O=Cc1ccc(F)cc1`, the molecule was classed as inactive in [1], in test [2], in test [3], in test [4], in test [5] and in test [7]. Further, the outcome in test [14], in test [9], in test [17], in test [11], in test [16] and in test [12] was inactive. In addition, the result in test [13] was inactive.

Values taken from PubChem BioAssay (EPA / NIEHS).
